# PubChem BioAssay AID624354 (Sanford-Burnham Center for Chemical Genomics, 2012)
# Where “and” joins values, the source holds several entries; their conditions need not be identical. Identical values can stand only once. Out of some 360,000 compounds screened, about 3,800 (1.1%) were called active.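 How the source made its calls: active means compounds causing at least 50% loss of cell viability in the single-dose screen, relative to plate controls; inactive means the rest.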 The sample as a whole holds a higher share of actives than the screen did. Some structures have more than one record in an assay (separate samples or runs), and their calls can disagree.
# Test: TRAIL-exposed caspase-8 expressing cell killing – NB7+C8 cells, ATPlite luminescence, TRAIL sensitizer project, primary screen (AID 624354)
# Details: at 10 µM, stronger effect = higher value
row,Compound,"inhibition (viability loss, TRAIL sensitization)"
1,COc1cccc2cc(/C(C)=N/NC(=O)c3ccco3)oc12,4.04% (inactive)
2,COC(=O)c1sc(SC)c(S(=O)(=O)C(C)C)c1N/N=C(\C#N)S(=O)(=O)c1ccccn1,-10.6% (inactive)
3,Cc1ccc(SC(=O)COc2ccc(C)c(C)c2)cc1,3.37% (inactive)
4,O=C(NNC(=O)c1cc(S(=O)(=O)N2CCCCC2)ccc1Cl)c1ccccc1O,14% (inactive)
5,Cc1cc(/C=C2/C(=N)N3C(=NC2=O)SN=C3S(C)(=O)=O)c(C)n1-c1ccccc1,72.2% (active)
6,Cc1ccc2nc(-c3ccncc3)cc(C(=O)Nc3ccncc3)c2c1,54% (active)
7,CCC1(C)Cc2c(sc3nnn(CC(=O)Nc4ccc(Cl)cc4)c(=O)c23)CO1 (stereo not drawn),-1.52% (inactive)
8,CCOC(=O)c1[nH]c(C)c(C(=O)OCC(=O)N2c3ccccc3CC2C)c1C (stereo not drawn),6.75% (inactive)
9,COc1cccc2c1OCC(C(=O)NCc1ccc(Cl)cc1Cl)=C2,12.2% (inactive)
10,COc1ccc(CCNC(=O)c2c(C)nn(-c3ccccc3)c2Cl)cc1,-4.85% (inactive)
11,COc1cc(NC(=O)c2cncc(-c3ccc(C#N)cc3)c2)cc(C(=O)Nc2cccc(C(F)(F)F)c2)c1,33.4% (inactive) and 56.8% (active)
12,COCCNC(=O)CN(C(=O)CCC(=O)Nc1cc(C)on1)c1ccc(C)cc1C,12.5% (inactive)
13,COc1ccc(/C=N/NC(=O)Cn2cc(C(F)(F)F)ccc2=O)cc1,-0.17% (inactive)
14,Cc1ccc(/C=N/NC(=O)c2sccc2OCc2ccc(F)cc2)cc1,15.2% (inactive)
15,CCCCOC(=O)CNc1nnc(SCC(=O)OCC)[nH]c1=O,6.83% (inactive)
16,COc1cc(/C=C2\Oc3ccc(C#Cc4ccc(O)cc4)cc3C2=O)cc(OC)c1,64.7% (active)
17,COc1cc(C(=O)N(C)Cc2cccc(OC)c2OC)ccc1OCC(=O)Nc1cccc(C(F)(F)F)c1,28.6% (inactive)
18,Cc1ccccc1S(=O)(=O)N1[C@@H](c2cccc(Cl)c2)C(C(=O)O)=CC[C@H]1c1ccc(Cl)cc1,15.5% (inactive)
19,CC(C)C[C@@H](COc1ccccc1)N1CCN(CC(C)C)CCC1=O,-6.68% (inactive)
20,CCN1CCCC1CNC(=O)Cn1cnc2ccc(S(=O)(=O)N3CCC(C)CC3)cc2c1=O (stereo not drawn),3.92% (inactive)

row,Compound,"inhibition (viability loss, TRAIL sensitization)"
1,COc1cccc(NC(=O)CN(C)CC(=O)c2c(N)n(Cc3ccccc3)c(=O)n(C)c2=O)c1,-2.67% (inactive)
2,CCOc1ccc(S(=O)(=O)N2CCC(c3ccccc3)CC2)cc1C(=O)O,-3.46% (inactive)
3,Cc1noc(C)c1COC(=O)COc1ccc(-c2ccccc2)cc1,-21.6% (inactive)
4,Cc1oc2c(F)c(F)c(F)c(F)c2c1S(=O)(=O)Nc1cccc(C(F)(F)F)c1,29.6% (inactive)
5,CNCC(O)c1ccc(O)c(O)c1 (stereo not drawn),-0.467% (inactive)
6,O=C(Nc1ccc(NC(=O)c2cccs2)cn1)c1ccco1,63% (active)
7,O=C(Nc1c(Br)cc2c(c1Br)Cc1ccccc1-2)C(F)(F)F,2.23% (inactive)
8,COc1cccc(/C=C/c2ccc3ccccc3n2)c1OC(C)=O,65.1% (active)
9,FC(F)(F)Oc1ccc(-c2cn3cccnc3n2)cc1,34.5% (inactive)
10,COc1ccc2cc(CCl)c(Cl)nc2c1,-1.84% (inactive)
11,CN(C(=O)CSc1cccc[n+]1[O-])C1CCCCC1,9.54% (inactive)
12,CN(C)NC(=O)C(NC(=O)c1ccc(N)cc1)C12CC3CC(CC(C3)C1)C2 (stereo not drawn),-0.166% (inactive)
13,O=C1NC[C@H](Cc2ccc(O)cc2)N(C[C@@H]2CCCN2C[C@H](Cc2ccccc2)N2C[C@H](Cc3ccccc3)N(CC3CCCCC3)C(=O)C2=O)C1=O,-7.58% (inactive)
14,OCC1(Cc2ccccc2C(F)(F)F)CCN(Cc2cccc3cnccc23)CC1,2.15% (inactive)
15,CC(C)(C)CC(=O)Nc1nc(C(N)Cc2ccc(C(F)(F)F)cc2)cs1 (stereo not drawn),-0.292% (inactive)
16,COCCNC(=O)c1ccccc1-c1nc(-c2ccccc2Cl)no1,4.78% (inactive)
17,COc1ccccc1C(=O)NCCC(=O)N(C)Cc1cccnc1,10.4% (inactive)
18,CCOC(=O)c1c(C)oc(C)c(C(=O)OCC)c1=O,-19.5% (inactive)
19,COc1ccc(N(C(=O)c2ccc(C)cc2)S(=O)(=O)c2cccs2)cc1,-2.28% (inactive)
20,COCCn1c(SCC(=O)c2[nH]c(C)c(C(C)=O)c2C)nc2ccccc2c1=O,-10% (inactive)

row,Compound,"inhibition (viability loss, TRAIL sensitization)"
1,O=C(NCCc1ccccc1Cl)C1CCC(=O)N(CCCc2ccccc2)C1 (stereo not drawn),6.8% (inactive)
2,CN1OC[C@@H]2CN(C(=O)c3ccc(-c4ccccc4)cc3)[C@H](c3ccc(-c4cccc(F)c4)cc3)C[C@@H]21,-16.6% (inactive)
3,COC(=O)c1ccc(C2C3=C(Nc4nnnn42)c2ccccc2OC3)cc1 (stereo not drawn),-2.52% (inactive)
4,CSc1ncccc1C(=O)Nc1nc2ccc(F)cc2s1,10.7% (inactive)
5,O=C(Oc1ccc(-c2nc(-c3ccccn3)no2)cc1)c1ccccc1,72% (active)
6,CN(C)CCCN(C(=O)c1ccc(S(=O)(=O)N2CCCc3ccccc32)cc1)c1nc2ccc(F)cc2s1,49.7% (active)
7,Cc1ccc(S(=O)(=O)NCc2cn3ccsc3n2)c(C)c1,-5.68% (inactive)
8,Brc1ccc(C2CC(c3ccccc3)=Nc3ccccc3N2)cc1 (stereo not drawn),24.3% (inactive)
9,COc1ccc(NC(=O)CN2C(=O)COc3ccc(S(=O)(=O)N4CCOCC4)cc32)cc1,4.01% (inactive)
10,COc1ccc(-c2nc(-c3ccccc3)no2)c(OC)c1,83% (active)
11,O=[N+]([O-])c1cccc(C=NN=Cc2ccccc2O)c1,11% (inactive)
12,COc1ccc([N+](=O)[O-])cc1NC(=O)C(C)OC(=O)C1c2ccccc2Oc2ccccc21 (stereo not drawn),5.23% (inactive)
13,O=C1CSC(c2ccc(Cl)cc2)N1 (stereo not drawn),0.721% (inactive)
14,CCOc1cc(N2CCOCC2)c(OCC)cc1NC(=O)COc1cccc2cccnc12,53.6% (active)
15,O=C1COc2c1ccc(O)c2O,-11.8% (inactive)
16,O=C(CN1CCN(C/C=C/c2ccccc2)CC1)Nc1ccc(F)cc1F,8.21% (inactive)
17,C=CCn1c(C)cc(C(=O)CN2C(=O)c3ccccc3C2=O)c1C,52% (active)
18,CCCCN1CC(N2CCN(Cc3cccc(C)c3)CC2)CS1(=O)=O (stereo not drawn),4.54% (inactive)
